Laboratory results published in PubChem BioAssay AID2782 (National Center for Advancing Translational Sciences (NCATS), 2010).
Inconclusive results are not listed. Where a call stands in place of a potency, no number is given. Activity calls are given as the source filed them. The call rests on the fitted dose curve; in most records, active means well fitted inhibition curve with a large enough effect in the polarisation, with a control signal flat (not every such curve was filed as active); inconclusive means small, poorly fitted or top-dose-only effect, or effect the other way, or a change in a side signal; inactive means no such curve, though single readings can be large or run the other way; the % refers to the polarisation.

Test: Confirmation of Inhibitors Targeting the Menin-MLL Interaction in MLL Related Leukemias: Competition With Texas Red Labeled MLL-derived Mutant Peptide
Details: fluorescence polarization, Texas Red MLL peptide displacement; series mostly up to 94.6 µM
Source text: qHTS Assay for Inhibitors Targeting the Menin-MLL Interaction in MLL Related Leukemias
NIH Chemical Genomics Center [NCGC]
NIH Molecular Libraries Probe Centers Network [MLPCN]
Assay Submitter (PI): Jolanta Grembecka, Tomasz Cierpicki, University of Virginia
Translocations of the MLL (Mixed Lineage Leukemia) gene are frequently found in human leukemias affecting both children and adults. Fusion of MLL to one of more than 60 genes results in generation of oncogenic proteins upregulating Hox genes, which are vital to blood cell development. Patients harboring fusion of the MLL gene suffer from aggressive leukemias and respond poorly to available therapies. All of the oncogenic fusion proteins have a preserved N-terminal fragment of MLL that has been identified to interact with menin. It has been recently discovered that association with menin is critical to the leukemogenic activity of the MLL fusion oncoproteins. Selective targeting of the menin-MLL interaction could provide an attractive therapeutic approach to develop novel drugs for MLL-related leukemias. Small molecules blocking the menin-MLL interaction should reverse the oncogenic potential of MLL fusion proteins.
We have developed and optimized a fluorescence polarization-based assay for the identification of Menin-MLL inhibitors. The assay was run employing two different MLL-derived peptides. The present assay uses a 12 amino acid peptide labeled with fluorescein at its N-terminus. This peptide consists of the menin high affinity binding motif from MLL and is potently bound by menin. Another peptide with a mutated sequence, labeled with Texas Red, was used in parallel as a less stringent screen for inhibitors.
The present assay was run to confirm the activity of hits from the primary screen using the peptide with a mutated sequence, labeled with Texas Red.
The Menin protein, the MLL-wild type (w.t.) derived peptide (N-terminal 12 amino acids), the MLL-derived peptide labeled with Texas Red and the MLL-w.t. peptide labeled with Fluorescein were kindly supplied by laboratory of Dr. Jolanta Grembecka, University of Virginia. All protein and peptide solutions were stored in single use aliquots at -80C. The Eu3+ Cyrptate-conjugated mouse monoclonal antibody anti-6 Histidine (Eu3+-AB) and the Streptavidin-XL665 conjugate (XL665) were purchased from Cisbio International (Bedford, MA). All antibody and XL665 conjugate solution stocks were stored in single use aliquots at -20C. The Buffer components for all assays were purchased from Sigma-Aldrich (St. Louis, MO) and Invitrogen (Carlsbad, CA).
1. FP reaction buffer: 50 mM Tris-HCl pH 7.5, 50 mM NaCl, 1mM DTT.
Before use, 0.05% BSA is added.
2. Menin protein, MLL-w.t. labeled with fluorescein, MLL-mutant peptide labeled with texas red.
Stored in singe use aliquots at -80C.
3. MLL-w.t. unlabeled peptide as positive control: 10 uM final in FP buffer.
1. Prepare Menin at 200 nM, MLL-w.t.-fluorescein at 25 nM, and MLL-mutant-texas red at 50 nM mixture in FP buffer.
2. Prepare Menin at 200 nM, MLL-w.t.-fluorescein at 25 nM, MLL-mutant-texas red at 50 nM, and 10 uM MLL-w.t. unlabeled mixture in FP buffer.
3. Prepare MLL-w.t.-fluorescein at 25 nM and MLL-mutant-texas red at 50 nM mixture in FP buffer.
3. Dispense 4 ul per well of reagent in step 1 in columns 2, 4 - 48 in a black 1536 well plate, dispense 4 ul per well of reagents from steps 2 and 3 in columns 1 and 3 respectively. Incubate plate at ambient for 15 minutes.
4. Transfer 23 nl per well of compound to plate and incubate at ambient for 1 hr.
5. Read fluorescence polarization for each label using the PerkinElmer Envision.
Envision protocol for fluorescein: FITC FP Dual Enh Mirror, Excitation filter 480, Emission filter (1) P-pol 535, Emission filter (2) S-pol 535
Envision protocol for texas red: FP Dual Enh Mirror, Excitation filter 555, Emission filter (1) P-pol 632, Emission filter (2) S-pol 632
Potency means the concentration at half of the fitted maximal effect.

SMILES | Potency
O=C(O)CCC(=O)Nc1ccc(SSc2ccc(NC(=O)CCC(=O)O)cc2)cc1 | inactive
Cc1nc(N2CCN(C)CC2)c2c3c(sc2n1)CCCC3 | 126 µM (active)
CN(C)C(CNc1ncnc2sc3c(c12)CCCCC3)c1ccco1 (stereo not given) | 141 µM (active)
COc1ccc(OC)c(C(c2c(C)[nH][nH]c2=O)c2c(C)[nH][nH]c2=O)c1 | inactive
CCOc1cc(CNCCc2ccc(S(N)(=O)=O)cc2)ccc1OCc1ccccc1 | 70.8 µM (active)
COc1ccc(N(C(=O)c2ccncc2)S(=O)(=O)c2ccc(Cl)cc2)cc1 | inactive
O=[N+]([O-])c1ccc(S(=O)(=O)c2ccccc2)nc1 | inactive
O=C(NCC1CCCO1)c1ccc(OC2CCN(C(=O)C3CC3)CC2)cc1 (stereo not given) | inactive
COC(=O)c1cc(CNC(=O)CCCSc2ccccc2)ccc1OC | inactive
CCN(CC)Cc1cc2[nH]c3c4ccc(Cl)cc4ncc3c2cc1OC | 56.4 µM (active)
CCOc1cc(C(c2c(C)[nH][nH]c2=O)c2c(C)[nH][nH]c2=O)cc(Br)c1OC | inactive
CCOC(=O)Cn1cnc2scc(-c3ccc(C)c(C)c3)c2c1=O | inactive
CC1CN(c2c3c(nc4ncnn24)CCCC3)CC(C)O1 (stereo not given) | inactive
O=C(C1=C(O)C(=O)N(CCN2CCOCC2)C1c1cccc(Br)c1)c1cccs1 (stereo not given) | inactive
CCCn1c(=O)c(C(=O)Nc2ccccc2C(=O)OCC)c(O)c2ccccc21 | inactive
CCOC(=O)C1CCN(CC(O)COCc2ccccc2)CC1 (stereo not given) | inactive
COc1ccc(C)cc1N(C(=O)c1snc(C(N)=O)c1N)C(C(=O)NC1CCCC1)c1ccc(F)cc1 (stereo not given) | inactive
CN1[C@H](CC(=O)c2ccccc2)CCC[C@H]1C[C@@H](O)c1ccccc1 | inactive
CCOC(=O)N1CCN(Cc2nnc(-c3ccccc3C)o2)CC1 | inactive
COc1ccccc1NS(=O)(=O)c1cc(N2Cc3ccccc3C2=N)ccc1N1CCOCC1 | 50.1 µM (active)

SMILES | Potency
CCCc1cc(=O)oc2c3c(c(Cl)cc12)OCN(CCCO)C3 | inactive
CCN1CCN(CC(=O)Nc2ccc(C(C)=O)cc2)CC1 | inactive
CCCCn1c(SCC(=O)NCc2ccc(OC)c(C(=O)O)c2)nc2cc(S(N)(=O)=O)ccc21 | inactive
O=C(C[N+]12CC[N+](CC(=O)c3ccc(F)cc3)(CC1)CC2)c1ccc(F)cc1 | 35.5 µM (active)
O=C(NNCS(=O)(=O)O)c1ccncc1 | inactive
CCOC(=O)c1cnc2ccc(OCC)cc2c1N1CCN(C)CC1 | 31.7 µM (active)
CCOc1ccccc1N(CC(=O)Nc1ccccc1C(=O)N1CCCC1)S(C)(=O)=O | inactive
O=C(Nc1cc(Br)ccc1O)c1cc(-c2ccccc2)on1 | 20 µM (active)
CCOC(=O)c1cnc2ccc(OC)cc2c1Nc1ccc(N2CCN(C)CC2)cc1 | 141 µM (active)
CCc1ccc(CNC(=O)CCS(=O)(=O)Cc2ccccc2F)cc1 | inactive
c1ccc2c(c1)nc(N1CCOCC1)c1c3ccccc3[nH]c21 | inactive
CCCCC(=O)NC(=S)Nc1nnn(CCC)n1 | inactive
Cc1cc2c(N)cccc2nn1 | 141 µM (active)
O=C(CCn1nc(-c2ccccc2)ccc1=O)N1CCN(c2ccccn2)CC1 | inactive
CCc1nnc(NC(=O)C2(C)COC(c3ccc(OC)cc3)OC2)s1 (stereo not given) | inactive
CCc1nn(C)c2c(=O)c(=O)c2n(C)[nH]1 | inactive
COc1cccc(OC)c1NC(=O)CN1CCN(C)CC1 | inactive
CCOC(=O)Cn1c2ccccc2n2nc(CCC(=O)O)c(=O)nc12 | inactive
COc1cc(O)c(C(=O)c2ccccc2)cc1O | inactive
CCN1C(=O)[C@@H]2C(C(=O)c3cnccn3)=NN[C@@H]2C1=O | inactive
